In the library only some 19% were active in any assay of this set; here they are far more common.
TDP1 cell noCPT = qHTS for Inhibitors of human tyrosyl-DNA phosphodiesterase 1 (TDP1): qHTS in cells in absence of CPT. DT40 Tdp1-/- hTDP1 cells, no CPT, ATP luminescence, 48 h. hit rate 15% among 420,000. Potency, µM (doses to about 46.2 µM), without a hit: at the highest dose activity change, negative = growth inhibition, hits mostly inhibitors. AID 686978, 2013; also: potency is read from the fitted curve at half-maximal effect; nearly all actives have a fitted effect of over 55% in size
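Compound effects on proliferation are scored in DT40 Tdp1-/-;hTDP1 cells in the absence of CPT. ATP levels (CellTiter-Glo luminescence) are recorded after a ≥48 hr, 37 °C incubation.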
ELG1 repair inh = inhibitors of ELG1-dependent DNA repair in HEK293T cells; Potency, µM (top dose mostly 46.1 µM), without a hit: top-dose activity change, negative = inhibition, usual class: inhibitors; AID 504467; hit rate 2.3% among 330,000; HEK293T ELG1-luciferase reporter, luminescence, 16 h; DNA damage induced by 5-fluorouridine; also: potency is read from the fitted curve at half-maximal effect; nearly all actives have a fitted effect of over 55% in size
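Overnight (16 hr) co-exposure of 2,000 cells/well to 5-fluorouridine and compound at 37 °C preceded detection. Luciferase was quantified via ONE-Glo luminescence; loss of signal denotes inhibition.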
TDP1 block = inhibitors of human tyrosyl-DNA phosphodiesterase TDP1; recombinant TDP1, AlphaScreen DNA substrate cleavage; Potency, µM (series often up to 130 µM), for inactives: top-dose activity change, negative = inhibition, hits mostly inhibitors; Q9NUW8; hit rate 0.28% among 350,000; also: potency is read from the fitted curve at half-maximal effect; nearly all actives have a fitted effect of over 40% in size
Target sequence (Q9NUW8 whole entry, looked up): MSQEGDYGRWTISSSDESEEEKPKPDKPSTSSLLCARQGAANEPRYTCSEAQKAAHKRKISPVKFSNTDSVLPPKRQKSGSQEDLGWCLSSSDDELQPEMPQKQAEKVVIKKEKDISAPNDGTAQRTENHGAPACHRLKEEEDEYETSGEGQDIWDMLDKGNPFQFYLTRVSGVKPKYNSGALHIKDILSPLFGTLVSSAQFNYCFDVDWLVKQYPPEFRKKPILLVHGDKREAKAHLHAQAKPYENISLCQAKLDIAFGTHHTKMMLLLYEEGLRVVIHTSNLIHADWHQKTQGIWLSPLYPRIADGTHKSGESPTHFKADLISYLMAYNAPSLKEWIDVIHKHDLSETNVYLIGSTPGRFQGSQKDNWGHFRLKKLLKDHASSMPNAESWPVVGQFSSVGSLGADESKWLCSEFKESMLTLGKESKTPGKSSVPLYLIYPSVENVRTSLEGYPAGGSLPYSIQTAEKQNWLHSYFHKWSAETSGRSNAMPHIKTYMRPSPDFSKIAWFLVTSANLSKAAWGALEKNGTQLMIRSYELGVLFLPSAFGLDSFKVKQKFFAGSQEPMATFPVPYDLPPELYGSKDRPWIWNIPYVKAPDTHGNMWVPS
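Tdp1 1 nM final; 15 min RT w/ cpd; substrate 15 nM, 5 min; beads 10 ug/ml, 10 min; AlphaScreen read. Neg ctrl: no enzyme.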
Giardia kill = Giardia lamblia killing; Giardia lamblia trophozoite viability; activity change, % at 7.66 µM, hits read low; hit rate 0.15% among 340,000; in the data active = activity change below about -80%; inconclusive = between about -30% and that limit;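 also: parasites exposed to compound for two days anaerobically before the ATP read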
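Media and compound were dispensed first, then trophozoites at 100 cells/well; plates sat 48 hrs at 37 deg C without oxygen before ATP luminescence reagent was added and read after 15-30 min at room temperature.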
IL-1B inflam inh = inhibitors of inflammasome signaling (IL-1 beta secretion) | THP-1 LPS/ATP IL-1B secretion, AlphaLISA, 16 h; stronger effect = lower value | activity change, % at 57.5 µM | hit rate 4.7% among 360,000 | AID 743279; in the data active = activity change below about -50%; inconclusive = mostly about -30% to -49%
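THP-1 cells pretreated 1 hr with compounds (up to 57.5 uM final), then stimulated with LPS (250 ng/mL final) plus ATP (1.25 mM final); secreted IL-1B measured by AlphaLISA after 16 hr, decreased signal indicating inhibition.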
DT40 TDP1 CPT = growth inhibition of DT40 Tdp1-/-;hTDP1 cells with camptothecin (screen for TDP1 inhibitors) | Potency, µM (titrated, usually from 46.2 µM), for the others: top-dose activity change, negative = growth inhibition, hits mostly inhibitors | hit rate 12% among 420,000 | chicken DT40 Tdp1-/-;hTDP1 cells + 20 nM CPT, ATP luminescence, 48 h; also: potency is read from the fitted curve at half-maximal effect; nearly all actives have a fitted effect of over 55% in size
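Cell growth measured by CellTiter-Glo luminescence after a minimum 48 h, 37 C compound exposure with 20 nM CPT in Tdp1-knockout DT40 cells stably expressing hTDP1, seeded 400/well; qHTS titration format.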
* = called active by the depositor; ? = inconclusive; . = no result given; ! = not confirmed by another sample; [ ] = remark or other dose. Unless noted, calls follow the shape of the dose curve; as a rule, active = well fitted curve in the direction sought with a large enough effect; inconclusive = small, poorly fitted or top-dose-only effect, or another doubt; inactive = no such curve, though single readings can be large; an effect the other way counts as inactive or inconclusive. % is scaled to controls: 0 for no effect and ±100 for the full control effect.

SMILES	TDP1 cell noCPT	ELG1 repair inh	TDP1 block	Giardia kill	IL-1B inflam inh	DT40 TDP1 CPT
Cc1c2cnn(-c3ccccc3)c(=O)c2c(C)n1C(C)C(=O)NCc1cccc(Br)c1 (stereo not given)	?	.	8%	.	.	?
O=C(NC1CCCCC1)C(C1CC1)n1c(=O)c(-c2ccco2)nc2ccccc21 (stereo not given)	10µM*	.	.	.	2	?
C/C(=N\NC(=O)c1nnn(-c2nonc2N)c1-c1cccs1)c1ccc(C)cc1	-12%	19%	2%	4	3	-11%
CC(C)NC(=O)C1Cc2c(-c3ccc4c(c3)OCO4)ccnc2O1 (stereo not given)	?	.	.	.	22	?
NNc1nnc2c3cc(F)ccc3n(Cc3ccccc3)c2n1	18µM*	9.2µM*	8%	2	-10	?
CC(C)c1ccc(NC(=O)C2CCN(S(=O)(=O)c3ccc4c(c3)NC(=O)CO4)CC2)cc1	23µM*	-3%	5%	?	-6	?
CCNC(=O)C1CCN(S(=O)(=O)c2ccc3c(c2)CCCN3C(C)=O)CC1	0%	.	-2%	.	.	-3%
CCN1CCN(C(=O)C2CCN(Cc3nc(-c4cccc(Cl)c4)oc3C)CC2)CC1	16µM*	5%	-1%	30	?	21µM*
COCCNC(=O)C1(C)CCCN(CCC(=O)c2ccc(Br)cc2)C1 (stereo not given)	7.3µM*	.	.	.	-16	5.8µM*
CCOc1ccccc1-c1cc(-c2n[nH]c(=S)n2CC)c2ccccc2n1	18µM*	?	8%	38	9	?
Clc1cccc(CNc2ccn3nc(-c4ccccc4Cl)cc3n2)c1	?	.	.	.	-73*	?
CN1C(=O)c2ccccc2Sc2ccc(NC(=O)NCc3ccccc3Br)cc21	21µM*	.	3%	.	.	16µM*
COc1ccc2[nH]c(=O)c(CN(Cc3cccs3)C(=S)Nc3ccccc3)cc2c1	.	?	0%	.	.	.
CN(C)CCCNC(=O)CC1C[C@H](C(=O)N2CCCCC2)[C@@]2(CCc3ccccc3)c3[nH]c4ccccc4c3CCN2C1=O (stereo not given in full)	13µM*	1%	2%	-27	?	21µM*
CCc1ccc(C(c2ccc(CC)cc2)C(Cl)Cl)cc1	0%	12%	20µM*!	-4	2	7%
CCn1nc(C)cc1-c1nnc(Sc2ncc([N+](=O)[O-])s2)n1C	0.58µM*	?	.	0	-99*	0.58µM*
Cc1cccc(N2CCN(C(=O)c3ccc4c(c3)OCCO4)CC2)c1C	?	-5%	5%	3	-10	?
Cc1cc(C)cc(NC(=O)Cn2c(=O)n(-c3cc(C)cc(C)c3)c(=O)c3oc4ccccc4c32)c1	?	.	0%	.	.	?
Cc1ccc(CSC(Nc2ccc(F)cc2)=C(C#N)C#N)cc1	3.3µM*	?	8%	13	-57*	3.7µM*
COc1c(C)cccc1C(=O)NC(=S)Nc1ccccc1N1CCCC1	-15%	23%	11%	-3	-8	?
Cc1ccc(-n2nnnc2-c2cnc(N3CCCC3)nc2C(F)(F)F)cc1	12µM*	8%	2%	-2	-25	23µM*
Cc1ccc(-c2csc3ncnc(-n4nc(C)cc4N)c23)cc1	-3%	-4%	-7%	2	-1	-5%
Cc1noc(C)c1CSCC(=O)N(C)CC(=O)Nc1ccccc1Cl	-8%	12%	1%	1	-3	-7%
CCc1cc(-c2nnn(CCC3COCCO3)c2C(C)(C)O)ccc1-c1cn(CCc2c[nH]c3ccccc23)nn1 (stereo not given)	12µM*	.	.	.	142	21µM*
COC(=O)C1=CN(c2ccc(N3CCOCC3)cc2)C(N)=C(C#N)C1c1ccc(-c2ccccc2)cc1 (stereo not given)	5.8µM*	.	.	.	7	7.3µM*
SMILES	TDP1 cell noCPT	ELG1 repair inh	TDP1 block	Giardia kill	IL-1B inflam inh	DT40 TDP1 CPT
COc1ccc(-c2cn3c(n2)sc2cc(C(=O)NCCC4=CCCCC4)ccc23)cc1	13µM*	.	1%	.	.	?
Cn1cc(S(=O)(=O)N2CCOCC2)cc1C(=O)O	9%	8%	1%	-6	-2	14%
CCCc1nc2sc3c(=O)n(N)cnc3c2c2c1COC(C)(C)C2	.	1%	-1%	.	.	.
NS(=O)(=O)c1ccc(CNC(=O)c2ccc(Cl)c([N+](=O)[O-])c2)cc1	?	0%	10%	6	?	?
CCN(CC)c1ccc(C=Nc2ccccc2)c(O)c1	?	-2%	2%	4	27	?
O=C1NC(Cc2ccc(O)cc2)c2nc3ccc(Br)cc3c(=O)n2-c2ccc(Cl)cc21 (stereo not given)	.	17%	3%	.	.	.
COc1ccc(/C=C/C(=O)O)cc1S(=O)(=O)Nc1ccc2c(c1)OCO2	23%	?	.	20	15	-2%
CCOC(=O)c1cccc(NC(=O)CCS(=O)(=O)c2ccc3c(c2)CCN3C(=O)CC)c1	-29%	.	7%	.	.	?
Cc1csc(Nc2ccccc2C(F)(F)F)n1	?	-1%	4%	5	32	-3%
Cc1noc(C)c1COC(=O)c1cnc(Cl)c(Cl)c1	16%	?	.	-16	-54*	22%
O=C(Cn1cc(C(=O)C(F)(F)F)c2cc(Br)ccc21)N1CCOCC1	?	1%	-7%	-1	-3	-18%
COC(=O)c1sc2ccccc2c1-n1cccc1C(=O)C(=O)Nc1ccc(OC)cc1	?	13µM*	6%	7	22	?
CCc1cc2cc(C(=O)N3CCN(Cc4ccccc4)CC3)sc2s1	?	.	2%	-17	-85*	?
CCOC(=O)c1cc(-c2ccc3c(c2)OCCO3)nc2c1c(C)nn2CCC#N	12µM*	6.5µM*	-7%	42	0	?
COc1ccc(CNC(=O)c2cc3cccc4c3n2CC(C)S4)cc1OC (stereo not given)	23µM*	.	8%	.	.	?
COc1ccccc1NC(=O)C1CCN(C(=O)C2CC(=O)N(c3ccc(C)cc3)C2)CC1 (stereo not given)	-11%	27%	.	17	-6	-22%
COc1ccc(CNS(=O)(=O)c2cc3c(cc2C)n(C)c(=O)c(=O)n3C)cc1	-27%	.	-6%	.	.	-3%
COc1ccccc1-c1cnc(C(O)c2ccccc2)[nH]1 (stereo not given)	?	.	.	.	-4	-26%

Assay outcomes (PubChem BioAssay)
